Source: PubChem BioAssay (NCATS)
Records with an inconclusive call do not appear. Calls of active or inactive are those of the source. The call rests on the fitted dose curve; in most records, active means well fitted curve in the direction sought with a large enough effect; inconclusive means small, poorly fitted or top-dose-only effect, or another doubt; inactive means no such curve, though single readings can be large; an effect the other way counts as inactive or inconclusive.

How the values were obtained:
Es-2 = test: Primary qHTS to identify gynecologic anti-cancer compounds using libraries of approved drugs and bioactive compounds (AID 1345084); conditions: Gynecologic cancer cell panel viability, ATPlite luminescence, 48 h; series mostly up to 57.5 µM; further: nearly all actives have a fitted effect of over 55% in size
In short: (§1)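 Measured: luminescence after ATPlite addition (15 min, RT). Exposure: 48 h, 37 C, 5% CO2.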

HeLa = test: as above; conditions: Gynecologic cancer cell panel viability, ATPlite luminescence, 48 h; series mostly up to 57.5 µM
In short: as §1

Hek293T = test: as above; conditions: Gynecologic cancer cell panel viability, ATPlite luminescence, 48 h, control line for the selectivity index; series mostly up to 57.5 µM
In short: as §1

JEG-3 = test: as above; conditions: Gynecologic cancer cell panel viability, ATPlite luminescence, 48 h; series mostly up to 57.5 µM
In short: as §1

OV90 = test: as above; conditions: Gynecologic cancer cell panel viability, ATPlite luminescence, 48 h; series mostly up to 57.5 µM
In short: as §1

PA-1 = test: as above; conditions: Gynecologic cancer cell panel viability, ATPlite luminescence, 48 h; series mostly up to 57.5 µM
In short: as §1

SKOV3 = test: as above; conditions: Gynecologic cancer cell panel viability, ATPlite luminescence, 48 h; series mostly up to 57.5 µM
In short: as §1

Tov-21-G = test: as above; conditions: Gynecologic cancer cell panel viability, ATPlite luminescence, 48 h; series mostly up to 57.5 µM
In short: as §1

Tov112D = test: as above; conditions: Gynecologic cancer cell panel viability, ATPlite luminescence, 48 h; series mostly up to 57.5 µM
In short: as §1

[1] = Drug repurposing screens with cells derived from glioblastoma tumor samples (AID 1345199); conditions: GBM patient neurospheres viability, ATP luminescence, 48 h; further: nearly all actives have a fitted effect of over 40% in size; further: potency means the concentration at half of the fitted maximal effect
In short: (§2)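 Primary testing used CD133+ neurospheres from four GBM patients, seven concentrations, 48 h exposure and ATP-based viability; confirmation added three slower-growing patient lines.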

astro = test: as above; conditions: viability, ATP luminescence, 48 h; series mostly up to 45.9 µM
In short: as §2

[2] = at 45.9 µM (top of the series), tumour line B
[3] = at 45.9 µM (top of the series), tumour line D
[4] = at 46.1 µM (top of the series), tumour line C
[5] = at 20 µM (top of the series), tumour line C
[6] = at 21.2 µM (top of the series), tumour line B
[7] = at 21.2 µM (top of the series), tumour line D
On the % scale 0 is the no-effect control and ±100 the full control effect.

NS(=O)(=O)Cc1noc2ccccc12
inactive: Potency (Es-2) | Potency (HeLa) | Potency (Hek293T) | Potency (JEG-3) | Potency (OV90) | Potency (PA-1) | Potency (SKOV3) | Potency (Tov-21-G) | Potency (Tov112D) | activity, negative = cell killing [1, 2] -12.5% | activity, negative = cell killing [1, 3] -13.1% | activity, negative = cell killing [1, 4] 1.44% | Potency (astro)

NC1CCN(c2nc3c(cc2F)c(=O)c(C(=O)O)cn3-c2ccc(F)cc2F)C1 (stereo not drawn)
inactive: Potency (Es-2) | Potency (HeLa) | Potency (Hek293T) | Potency (JEG-3) | Potency (OV90) | Potency (PA-1) | Potency (SKOV3) | Potency (Tov-21-G) | Potency (Tov112D) | activity, negative = cell killing [1, 2] -3.86% | activity, negative = cell killing [1, 3] -30% | activity, negative = cell killing ([1]; at 46 µM (top of the series), tumour line A) -29.1% | Potency (astro)

c1ccc(CC2=NCCN2)cc1
inactive: Potency (Es-2) | Potency (HeLa) | Potency (Hek293T) | Potency (JEG-3) | Potency (OV90) | Potency (PA-1) | Potency (SKOV3) | Potency (Tov-21-G) | Potency (Tov112D) | activity, negative = cell killing [1, 5] -9.44% | activity, negative = cell killing [1, 6] -1.18% | activity, negative = cell killing [1, 7] -24.9% | Potency (astro)

COc1ccc(C(=O)c2ccccc2O)c(O)c1
inactive: Potency (Es-2) | Potency (HeLa) | Potency (Hek293T) | Potency (JEG-3) | Potency (OV90) | Potency (PA-1) | Potency (SKOV3) | Potency (Tov-21-G) | Potency (Tov112D) | activity, negative = cell killing [1, 5] -19.6% | activity, negative = cell killing [1, 6] 4.62% | activity, negative = cell killing [1, 7] -15.3% | Potency (astro)

C[N+]12CCC(CC1)C(OC(=O)C(O)(c1ccccc1)c1ccccc1)C2 (stereo not drawn)
inactive: Potency (Es-2) | Potency (HeLa) | Potency (Hek293T) | Potency (JEG-3) | Potency (OV90) | Potency (PA-1) | Potency (SKOV3) | Potency (Tov-21-G) | Potency (Tov112D) | activity, negative = cell killing [1, 5] -3.46% | activity, negative = cell killing [1, 6] -10.6% | activity, negative = cell killing [1, 7] -5.49% | Potency (astro)

Cc1cccc(C)c1NC(=O)c1ccccc1C(=O)O
inactive: Potency (Es-2) | Potency (HeLa) | Potency (Hek293T) | Potency (JEG-3) | Potency (OV90) | Potency (PA-1) | Potency (SKOV3) | Potency (Tov-21-G) | Potency (Tov112D) | activity, negative = cell killing [1, 2] -1.45% | activity, negative = cell killing [1, 3] -18.5% | activity, negative = cell killing [1, 4] -17.8% | Potency (astro)

FC1(F)C(F)(F)C(F)(F)C2(F)C(F)(F)C(F)(F)C(F)(F)C(F)(F)C2(F)C1(F)F (stereo not drawn)
inactive: Potency (Es-2) | Potency (HeLa) | Potency (Hek293T) | Potency (JEG-3) | Potency (OV90) | Potency (PA-1) | Potency (SKOV3) | Potency (Tov-21-G) | Potency (Tov112D) | activity, negative = cell killing [1, 2] -14.2% | activity, negative = cell killing [1, 3] -0.34% | activity, negative = cell killing [1, 4] -17% | Potency (astro)

NC(=O)C1(N2CCCCC2)CCN(CCCC(=O)c2ccc(F)cc2)CC1
inactive: Potency (Es-2) | Potency (HeLa) | Potency (Hek293T) | Potency (JEG-3) | Potency (OV90) | Potency (PA-1) | Potency (SKOV3) | Potency (Tov-21-G) | Potency (Tov112D) | activity, negative = cell killing [1, 2] -7.35% | activity, negative = cell killing [1, 3] -28% | Potency (astro)
active: Potency ([1]; tumour line A) 10 µM

Cn1c(=O)c2[nH]c(Br)nc2n(C)c1=O
inactive: Potency (Es-2) | Potency (HeLa) | Potency (Hek293T) | Potency (JEG-3) | Potency (OV90) | Potency (PA-1) | Potency (SKOV3) | Potency (Tov-21-G) | Potency (Tov112D) | activity, negative = cell killing [1, 2] -10.3% | activity, negative = cell killing [1, 3] -8.55% | activity, negative = cell killing [1, 4] -9.05% | Potency (astro)

CO[C@]12C[C@@H](COC(=O)c3cncc(Br)c3)CN(C)[C@@H]1Cc1cn(C)c3cccc2c13
inactive: Potency (Es-2) | Potency (HeLa) | Potency (Hek293T) | Potency (JEG-3) | Potency (OV90) | Potency (PA-1) | Potency (SKOV3) | Potency (Tov-21-G) | Potency (Tov112D) | activity, negative = cell killing [1, 2] -27.1% | activity, negative = cell killing [1, 3] -16.6% | activity, negative = cell killing [1, 4] -7.09% | Potency (astro)

CN(C)CCN1C(=O)c2ccccc2N(C)c2ccccc21
inactive: Potency (Es-2) | Potency (HeLa) | Potency (Hek293T) | Potency (JEG-3) | Potency (OV90) | Potency (PA-1) | Potency (SKOV3) | Potency (Tov-21-G) | Potency (Tov112D) | activity, negative = cell killing [1, 2] -10.1% | activity, negative = cell killing [1, 3] -18.4% | activity, negative = cell killing [1, 4] 4.2% | Potency (astro)

O=C1c2cccc3c2[C@H](CCC3)CN1[C@@H]1CN2CCC1CC2
active: Potency ([1]; tumour line A) 11.2 µM | Potency ([1]; tumour line D) 11.2 µM
inactive: Potency (Es-2) | Potency (HeLa) | Potency (Hek293T) | Potency (JEG-3) | Potency (OV90) | Potency (PA-1) | Potency (SKOV3) | Potency (Tov-21-G) | Potency (Tov112D) | activity, negative = cell killing [1, 2] -28.4% | Potency (astro)

CC(C)=CCOc1ccc(/C=C/C(=O)c2ccc(OCC=C(C)C)cc2OCC(=O)O)cc1
active: Potency (astro) 31.6 µM
inactive: Potency (Es-2) | Potency (HeLa) | Potency (Hek293T) | Potency (JEG-3) | Potency (OV90) | Potency (PA-1) | Potency (SKOV3) | Potency (Tov-21-G) | Potency (Tov112D) | activity, negative = cell killing [1, 2] 16% | activity, negative = cell killing [1, 3] -25.2% | activity, negative = cell killing [1, 4] -4.09%

COc1ccc(/C=N/NC(=O)c2ccncc2)cc1OC
inactive: Potency (Es-2) | Potency (HeLa) | Potency (Hek293T) | Potency (JEG-3) | Potency (OV90) | Potency (PA-1) | Potency (SKOV3) | Potency (Tov-21-G) | Potency (Tov112D) | activity, negative = cell killing [1, 2] -3.24% | activity, negative = cell killing [1, 3] -6.28% | activity, negative = cell killing [1, 4] -25% | Potency (astro)

O=C1[C@H](CC[C@H](O)c2ccc(F)cc2)[C@@H](c2ccc(O)cc2)N1c1ccc(F)cc1
inactive: Potency (Es-2) | Potency (HeLa) | Potency (Hek293T) | Potency (JEG-3) | Potency (OV90) | Potency (PA-1) | Potency (SKOV3) | Potency (Tov-21-G) | Potency (Tov112D) | activity, negative = cell killing [1, 2] -11.2% | activity, negative = cell killing [1, 3] -13.5% | activity, negative = cell killing [1, 4] 1.66% | Potency (astro)

Cc1cn([C@H]2C[C@H](F)[C@@H](CO)O2)c(=O)[nH]c1=O
inactive: Potency (Es-2) | Potency (HeLa) | Potency (Hek293T) | Potency (JEG-3) | Potency (OV90) | Potency (PA-1) | Potency (SKOV3) | Potency (Tov-21-G) | Potency (Tov112D) | activity, negative = cell killing [1, 2] -16.6% | activity, negative = cell killing [1, 3] -21.3% | activity, negative = cell killing [1, 4] -27% | Potency (astro)
